ATG4B inh = inhibitors of human ATG4B cysteine protease; AID 504462; Q9Y4P1; inhibition, % at 8.33 µM; ATG4B cleavage of LC3-PLA2, NBD-HPC fluorescence, 1 h; hit rate 0.51% among 340,000; in the data active = inhibition above about 40%
Target sequence (Q9Y4P1 whole entry, looked up): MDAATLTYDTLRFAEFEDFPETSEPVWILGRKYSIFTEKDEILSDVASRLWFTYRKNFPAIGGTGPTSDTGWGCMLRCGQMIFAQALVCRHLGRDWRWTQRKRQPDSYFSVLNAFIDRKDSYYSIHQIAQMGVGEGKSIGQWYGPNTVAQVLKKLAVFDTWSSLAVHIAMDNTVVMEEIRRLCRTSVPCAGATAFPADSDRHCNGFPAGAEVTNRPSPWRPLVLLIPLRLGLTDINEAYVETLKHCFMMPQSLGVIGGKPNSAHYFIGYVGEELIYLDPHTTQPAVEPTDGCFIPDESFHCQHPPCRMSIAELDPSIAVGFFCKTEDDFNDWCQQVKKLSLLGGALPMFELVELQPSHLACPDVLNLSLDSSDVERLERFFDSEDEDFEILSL
UBC13 inh = human UBC13 polyubiquitination inhibition; inhibition, % at 20 µM; UBC13 polyubiquitin chain formation, TR-FRET; P61088; AID 485273; hit rate 0.47% among 330,000; in the data active = inhibition above about 45%, passing the limit was not always enough
Target sequence (P61088 whole entry, looked up): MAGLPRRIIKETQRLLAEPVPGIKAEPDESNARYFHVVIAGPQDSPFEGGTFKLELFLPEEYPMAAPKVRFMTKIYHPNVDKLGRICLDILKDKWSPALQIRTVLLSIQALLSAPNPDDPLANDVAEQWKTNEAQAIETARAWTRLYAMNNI
MEKK2 WT-MEK5 = raises or lowers MEK5 binding to wildtype human MEKK2 PB1 domain. Q9Y2U5. bead flow cytometry, Alexa488-MEK5 binding to MEKK2 WT; actives lie on both sides. binding response (% of control), % at 10 µM. hit rate 1.1% among 290,000. AID 1531; in the data active = binding response below about 67% or above about 130%
MEKK3 PB1 HTS = MEKK3-MEK5 PB1 interaction, increase or decrease | hit rate 1.4% among 290,000 | bead-based flow cytometry, Alexa488-MEK5 binding to MEKK3; actives lie on both sides; 0 = blocked by unlabeled MEK5, 100 = vehicle | binding response (% of control), % at 10 µM;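 active = binding response more than 3 SD above or below the average of its plate-row segment, actives on both sides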;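 also: Alexa488 bead fluorescence after subtracting the streptavidin-only scavenger bead signal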
MEKK2 mut-MEK5 = signal of MEK5 binding to mutant human MEKK2 PB1 domain; bead flow cytometry, Alexa488-MEK5 binding to MEKK2 mutant; percent response, % at 10 µM; hit rate 0.35% among 290,000; AID 1530; in the data active = percent response above about 24%, passing the limit was not always enough
PREPL inhibitor = inhibitors of human prolyl oligopeptidase-like enzyme PREPL; Q4J6C6; recombinant PREPL, fluorescence polarization activity-based probe; inhibition, % at 5.96 µM; hit rate 0.68% among 320,000; in the data active = inhibition above about 43%;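 also: 0% = enzyme with DMSO and 100% = wells lacking enzyme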
ATG4B conf = ATG4B (human) inhibition, single-dose confirmed; shares compounds with ATG4B inh; ATG4B protease fluorescent substrate cleavage assay; inhibition, % at 8.33 µM; hit rate 92% among 320; in the data active = inhibition above about 39%
PLA2 counter = inhibits human PLA2, flagging false ATG4B inhibitors | shares compounds with ATG4B inh | purified PLA2, NBD-C6-HPC fluorescence, 45 min | inhibition, % at 8.33 µM | hit rate 66% among 1,600 | AID 588402; in the data active = inhibition above about 50%
An asterisk follows results filed as active. A selection: hits, their analogues and other compounds. The true share with any hit is near 3.1%.

For CC(C)COc1ccc(C(=O)N2C(=O)c3ccc(N)cc3C2=O)cc1 the results were ATG4B inh -1, UBC13 inh 10, MEKK2 WT-MEK5 72, MEKK3 PB1 HTS 62, MEKK2 mut-MEK5 -41 and PREPL inhibitor -10.
`COc1ccc(N2Cc3ccccc3/C2=N\C(=O)Nc2ccccc2)cc1` gave ATG4B inh -9, UBC13 inh -4, MEKK2 WT-MEK5 97, MEKK3 PB1 HTS 99, MEKK2 mut-MEK5 -2 and PREPL inhibitor 17.
For Cc1ccc(-c2nc(-c3cccnc3)sc2CC(=O)Nc2ccc3nc(C)sc3c2)cc1 the results were ATG4B inh 45*, UBC13 inh -6, MEKK2 WT-MEK5 105, MEKK3 PB1 HTS 102, MEKK2 mut-MEK5 3, PREPL inhibitor 1 and PLA2 counter 12.
For O=C(OCc1nc2ccccc2s1)c1ccc([N+](=O)[O-])o1 the results were ATG4B inh -8, UBC13 inh -9, MEKK2 WT-MEK5 99, MEKK3 PB1 HTS 103, MEKK2 mut-MEK5 0 and PREPL inhibitor -28.
`O=C(NCCO)c1ccc2nc(-c3ccco3)c(-c3ccco3)nc2c1` gave ATG4B inh 5, UBC13 inh -7, MEKK2 WT-MEK5 100, MEKK3 PB1 HTS 101, MEKK2 mut-MEK5 5 and PREPL inhibitor 17.
For Cc1c(Cl)cccc1NC(=S)NCCc1ccc(F)cc1 the results were ATG4B inh 71*, UBC13 inh 4, MEKK2 WT-MEK5 108, MEKK3 PB1 HTS 102, MEKK2 mut-MEK5 4, PREPL inhibitor -5 and PLA2 counter 77*.
Screening COC(=O)c1ccc(CSc2nc3c(c(=O)n2-c2ccc(Br)cc2)SCC3)o1 returned ATG4B inh 65*, UBC13 inh 0, MEKK2 WT-MEK5 100, MEKK3 PB1 HTS 105, MEKK2 mut-MEK5 2, PREPL inhibitor 28 and PLA2 counter 73*.
O=C(NC(=S)Nc1cc(-c2nc3ccccc3[nH]2)ccc1Cl)c1ccc2c(c1)OCO2 was read as ATG4B inh 52*, UBC13 inh -14, MEKK2 WT-MEK5 107, MEKK3 PB1 HTS 105, MEKK2 mut-MEK5 3, PREPL inhibitor -2 and PLA2 counter 60*.
For CCOc1ccc2nc(-c3cc(NC(C)=O)ccc3O)sc2c1 the results were ATG4B inh -3, UBC13 inh -13, MEKK2 WT-MEK5 100, MEKK3 PB1 HTS 105, MEKK2 mut-MEK5 -1 and PREPL inhibitor 4.
Screening Cc1ccccc1-c1cc(-c2ccccc2O)n[nH]1 returned ATG4B inh 58*, UBC13 inh 16, MEKK2 WT-MEK5 102, MEKK3 PB1 HTS 102, MEKK2 mut-MEK5 1, PREPL inhibitor -34 and PLA2 counter 65*.
NC(=O)Cc1ccc(Nc2nnc(-c3ccc(O)cc3)c3ccccc23)cc1 was read as ATG4B inh 92*, UBC13 inh 4, MEKK2 WT-MEK5 101, MEKK3 PB1 HTS 100, MEKK2 mut-MEK5 7, PREPL inhibitor 13 and PLA2 counter 91*.
For COc1cccc(C(=O)N(CN2CCCC2=O)c2ccccc2OC)c1 the results were ATG4B inh 2, UBC13 inh -16, MEKK2 WT-MEK5 94, MEKK3 PB1 HTS 95, MEKK2 mut-MEK5 -2 and PREPL inhibitor 6.
For COc1cc(CC(=O)Nc2sc3c(c2C(N)=O)CCCC3)cc(OC)c1OC the results were ATG4B inh -1, UBC13 inh 4, MEKK2 WT-MEK5 106, MEKK3 PB1 HTS 104, MEKK2 mut-MEK5 2 and PREPL inhibitor 0.
O=C(Nc1sc2c(c1C(=O)O)CCCC2)c1cccc(Cl)c1 was read as ATG4B inh 42*, UBC13 inh -8, MEKK2 WT-MEK5 106, MEKK3 PB1 HTS 102, MEKK2 mut-MEK5 0 and PLA2 counter 51*.
Screening O=C1CCCC2=C1C1(CCCCC1)N=C(Nc1nc3ccccc3s1)N2 returned ATG4B inh 55*, UBC13 inh 9, MEKK2 WT-MEK5 96, MEKK3 PB1 HTS 92, MEKK2 mut-MEK5 -6, PREPL inhibitor -3 and PLA2 counter -14.
Screening CNC(=O)C(=O)Nc1ccc(C)cc1C returned ATG4B inh 2, UBC13 inh 2, MEKK2 WT-MEK5 99, MEKK3 PB1 HTS 99, MEKK2 mut-MEK5 -1 and PREPL inhibitor 9.
For COc1cc(/C=N/n2cnnc2)ccc1OC(=O)c1cccnc1 the results were ATG4B inh -2, UBC13 inh -31, MEKK2 WT-MEK5 99, MEKK3 PB1 HTS 100, MEKK2 mut-MEK5 3 and PREPL inhibitor 7.
O=C(Nc1c(F)cccc1F)c1ccc2c(c1)CCN2S(=O)(=O)c1ccccc1 was read as ATG4B inh 69*, UBC13 inh -3, MEKK2 WT-MEK5 100, MEKK3 PB1 HTS 100, MEKK2 mut-MEK5 -2, PREPL inhibitor -12 and PLA2 counter 69*.
`CC(=O)N1CCN(C(=O)c2cc(S(=O)(=O)N(C)Cc3ccccc3)ccc2Cl)CC1` gave ATG4B inh 2 and UBC13 inh 2.
Screening Cc1c(Cl)cccc1NC(=S)NCCc1ccc(Cl)cc1 returned ATG4B inh 86*, UBC13 inh 12, MEKK2 WT-MEK5 110, MEKK3 PB1 HTS 108, MEKK2 mut-MEK5 9, PREPL inhibitor -19 and PLA2 counter 89*.
`CCN(c1ccc(OC)cc1)S(=O)(=O)N1CCCC(C(=O)NCc2ccccc2Br)C1` (stereo not given) gave ATG4B inh 57*, UBC13 inh 2, MEKK2 WT-MEK5 101, MEKK3 PB1 HTS 96, MEKK2 mut-MEK5 0, PREPL inhibitor 6 and PLA2 counter 58*.
CCOC(=O)c1nn(-c2ccc(F)cc2)c(=O)cc1OCC(=O)Nc1ccc(OCC)cc1 was read as ATG4B inh -1, UBC13 inh -6 and PREPL inhibitor -6.
Screening CC(C)CN(C(=O)COc1ccc(Br)cc1C=O)C1CCS(=O)(=O)C1 (stereo not given) returned ATG4B inh 45*, UBC13 inh 2, PREPL inhibitor 10 and PLA2 counter 53*.
CC(=O)c1ccc(N2CCN(C(=O)CCCn3c(=S)[nH]c4cc5c(cc4c3=O)OCO5)CC2)cc1 was read as ATG4B inh 45*, UBC13 inh 2, MEKK2 WT-MEK5 104, MEKK3 PB1 HTS 100, MEKK2 mut-MEK5 1, PREPL inhibitor -97 and PLA2 counter 61*.

Assay outcomes deposited in PubChem BioAssay by several laboratories.
